aSyn UTR act: Activators via SNCA 5'UTR binding, MLPCN; alpha-synuclein 5'UTR reporter, activators screen; activity score, % (tested at 7.5 µM), hits read low; 300,000 tested, 7.1% active; in the data active = activity score below about -60%
Of the large screens only hits and unclear results are named; the others gave an inactive call. Not all results are given here.

COc1cccc2oc3ccc(C#Cc4ccccn4)cc3c(=O)c12	aSyn UTR act -71
O=C(Nc1ccc2nc3n(c(=O)c2c1)CCCC3)c1cccc(F)c1	aSyn UTR act -82
O=C(NC(CSCc1ccccc1)C(=O)N/N=C/c1ccc(O)cc1O)c1ccc([N+](=O)[O-])cc1 (centres undefined)	none
O=C(NCCc1ccccc1)C(=O)c1c[nH]c2ccccc12	aSyn UTR act -199.5
Nc1nc(NC(=O)c2ccco2)nn1-c1ccccc1	aSyn UTR act -66
O=c1[nH][nH]c(-c2ccccc2O)c1C(C[N+](=O)[O-])c1ccc(Cl)cc1Cl (centres undefined)	aSyn UTR act -83
COc1ccc2oc(=O)c(C(=O)N3CCN(c4ccccc4C)CC3)cc2c1	aSyn UTR act -157.3
CCCCc1ccc(-c2nc(-c3ccncc3)no2)cc1	none
Cc1cccc(Nc2nc3ccccc3s2)c1C	aSyn UTR act -180.9
Cc1ccc(/C=C2\SC(=S)N(CCCC(=O)Nc3ccc(O)cc3)C2=O)cc1	none
Cc1cc(/C(N)=N/OC(=O)c2ccc(Cl)cc2)no1	aSyn UTR act -201
O=C1CNC(=S)N1c1nc2ccccc2s1	none
CCc1ccccc1NC(=O)c1cc2ncc(Br)cn2n1	aSyn UTR act -79
COC(=O)c1ccc(N=NN2CCOCC2)cc1	aSyn UTR act -147
COc1ccc(NC(=O)c2ccccc2C)cc1	aSyn UTR act -132
Brc1ccc(-c2cn3c(n2)SCC3)cc1	aSyn UTR act -179.1
CS(=O)(=O)N1N=C(c2ccc(Cl)cc2)CC1c1cccs1 (centres undefined)	aSyn UTR act -178
CC(=O)Cn1nnc2sc3c(c2c1=O)CCC(C(C)(C)C)C3 (centres undefined)	aSyn UTR act -113
Cc1ccc(C2=N/C(=C\N3CCCCC3)C(=O)O2)cc1	aSyn UTR act -105.4
c1ccc(CSc2ccc(-c3cccs3)nn2)nc1	aSyn UTR act -102.3
O=C(NCCn1ccc2ccccc21)c1ccc2c(c1)OCO2	aSyn UTR act -108
C=CCn1c(C)cc(C(=O)CSc2n[nH]c(N)n2)c1C	aSyn UTR act -78.6
Cc1c(C(C)(C)C)sc(=NC(=O)c2ccccc2O)n1C	aSyn UTR act -125
CC(=O)NC12CC3CC(C1)CC(C(=O)OCC(=O)c1ccc4c(c1)OCCO4)(C3)C2	aSyn UTR act -134
O=C(Nc1nnc(C2CCCCC2)s1)c1ccco1	aSyn UTR act -177.9
COc1ccc(-c2cc(-c3ccc(C)cc3)n[nH]2)c(O)c1	aSyn UTR act -143.7
Cc1c(NC(=O)c2ccc(C(C)(C)C)cc2)cccc1[N+](=O)[O-]	aSyn UTR act -133.1
O=C(COc1cccc2c1CCNC2=O)Nc1cccc(C(F)(F)F)c1	aSyn UTR act -84.4
Cn1cccc1/C=C1\SC(=O)N(c2ccc(O)cc2)C1=O	aSyn UTR act -143.8
O=C(NNC(=O)c1cccs1)c1ccc2ccccc2c1	aSyn UTR act -71
Clc1ccccc1N/N=C/c1ccc2c(c1)OCO2	aSyn UTR act -176
O=c1c(-c2nc3ccccc3s2)cccn1Cc1ccc(Cl)cc1	aSyn UTR act -111
CCOc1ccc(N/C(C)=C\C(=O)c2ccc3c(c2)OCCO3)cc1	aSyn UTR act -133
CCN(CC)S(=O)(=O)c1cccc(C(=O)N[C@H](C(=O)Nc2nc3ccc(F)cc3s2)C(C)C)c1	aSyn UTR act -82.8
Cc1cccc(-n2ncc3c(NCCCO)ncnc32)c1	aSyn UTR act -101
Cc1ccc(-c2cc(C(=O)NC3CCCCC3)no2)cc1	aSyn UTR act -163.2
O=C(Oc1ccccc1C(=O)Nc1ccccc1)c1ccc(Br)c([N+](=O)[O-])c1	aSyn UTR act -120.6
COC(=O)c1sccc1NC(=O)/C=C/c1ccc(Cl)cc1	aSyn UTR act -197
CCc1ccc(NC(=O)Nc2cccs2)cc1	aSyn UTR act -169.4
Cc1cc(NC(=O)/C=C/c2ccccc2)no1	aSyn UTR act -156
N#C/C(=N\Nc1ccccc1[N+](=O)[O-])C(=N)N1CCCCC1	aSyn UTR act -111.5
COc1ccc(CN2CCn3ncc(C(=O)Nc4ccccc4)c3C2=O)cc1	aSyn UTR act -85.8
O=C(COc1ccc([N+](=O)[O-])cc1)Nc1nc(-c2ccccn2)cs1	none
CC(=O)N(C1=C(N)C(=O)c2ccccc2C1=O)c1ccccc1	none
O=C(O)c1ccc(N/N=C/c2cccc3cccnc23)cc1	aSyn UTR act -89.2
O=C(N/N=C/c1c[nH]c2ccccc12)c1cc(-c2ccccc2)n[nH]1	aSyn UTR act -72.5
O=C(Cc1cccs1)Nc1nc2ccccc2s1	aSyn UTR act -82
Cc1ccc(-c2cn(-c3ccccc3F)c(=S)[nH]2)cc1	aSyn UTR act -124.0
O=C1C2CC=C(Cl)CC2C(=O)N1CCc1ccccc1 (centres undefined)	aSyn UTR act -69
CCCCC1CCC(c2nc(-c3ccccn3)no2)CC1 (centres undefined)	none
O=C(/C=C/c1cccc([N+](=O)[O-])c1)c1cccs1	aSyn UTR act -77
CCc1ccc2c(c1)C(c1ccc([N+](=O)[O-])cc1)=NNC(c1ccc(F)cc1)=N2	aSyn UTR act -79.0

Source: PubChem
